Source: PubChem BioAssay AID977607 (Broad Institute, 2014)
Out of some 1,500 compounds screened, about 460 (31%) were called active. Roughly 1% stayed inconclusive and do not appear here. These entries were drawn from the full list. Potency and affinity values are given separately. A number with no mark means an inactive call.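 The calls were made as follows: active = curve reaches 40% activation over neutral controls at an AC40 no higher than the top valid tested concentration; inconclusive = no clear call, values can overlap the other calls; inactive = signal moving opposite to the expected increase, and the rest.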

Assay: GLuc-reported insulin release enhancers, glucose-stimulated beta cells – cell-based, INS-1E, Gaussia luciferase, luminescence, cherry-pick, set 2, dose response (AID 977607);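 also: 0% = median of the plate neutral control wells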
Conditions: INS-1E GLuc insulin secretion reporter, 2-3 h, active compounds read high; at 35 µM, 100% = signal doubled over neutral wells unless noted

Structure (SMILES)	max activation
O=C(NCc1ccco1)c1ccc2c(=O)n(CCC3=CCCCC3)c(=O)[nH]c2c1	-21.9%
Cc1cc2nc(-c3ccc(Cl)cc3)c(Cc3ccsc3)n2c(C)c1Br	-39.9% [at 11 µM, 100% = signal doubled over neutral wells]
COc1ccc(C(=O)NCC(=O)OCC(=O)Nc2sccc2C#N)cc1OC	24.5%
COc1ccc(C(=O)NCC(=O)OCC(=O)NC2CCCCCC2)cc1OC	19.5%
COc1ccc2[nH]c3c(NCCCN4CCCC4=O)ncnc3c2c1	11.2% [at 1.2 µM, 100% = signal doubled over neutral wells]
Cc1ccc(S(=O)(=O)/N=C(/Nc2cccc(O)c2)c2ccccc2)cc1	48.6%
COc1cc(C(=O)Nc2cc(C(F)(F)F)ccc2N2CCOCC2)ccc1OCC(=O)N1CCOCC1	-13.6% [at 3.8 µM, 100% = signal doubled over neutral wells]
Cc1ccc(C)c(S(=O)(=O)Nc2ccc(C(=O)N3CCC3)cc2)c1	27.7%
Cc1c(-c2cccc(Cl)c2)nc2ccccc2c1C(=O)NC1CC1	35.1% [at 1.2 µM, 100% = signal doubled over neutral wells]
Cc1cc(C)cc(Cn2c3ccc(NC(=S)NCc4ccccc4F)cc3c(=O)n2C)c1	-51.1%
COC(=O)c1cccc(-n2c(=O)n(Cc3ccccc3)c(=O)c3[nH]cnc32)c1C	38.9% [at 11 µM, 100% = signal doubled over neutral wells]
O=c1c2[nH]cnc2n(-c2ccc(F)cc2)c(=O)n1Cc1ccccc1	25.9% [at 0.42 µM, 100% = signal doubled over neutral wells]
CN(Cc1ccccc1)c1ncnc2[nH]ncc12	19.1% [at 3.8 µM, 100% = signal doubled over neutral wells]
Nn1c(C2CCCCC2)nc2ccccc2c1=O	-24.8% [at 0.42 µM, 100% = signal doubled over neutral wells]
CC(O)c1nc2ccccc2n1C1CCCCC1 (stereo not drawn)	-13.8% [at 3.8 µM, 100% = signal doubled over neutral wells]
O=C(O)COc1ccc2c3c(c(=O)oc2c1)CCC3	-18%
CCOC(=O)Cc1cc(=O)n2[nH]c(-c3ccc(C)cc3)cc2n1	26.5% [at 0.015 µM, 100% = signal doubled over neutral wells]
O=C(CCS(=O)(=O)c1ccc(Cl)cc1)Nc1ccc(N2CCOCC2)cc1	26.5% [at 0.0016 µM, 100% = signal doubled over neutral wells]
CCOc1ccc(CCNC(=O)CCC(=O)c2cccs2)cc1OCC	-10.4% [at 0.0016 µM, 100% = signal doubled over neutral wells]

Structure (SMILES)	max activation
CC(=O)Cc1nsc(NC(=O)c2ccc(-c3cccc(Cl)c3)o2)n1	-41.3%
C=CCNC(=O)c1cc(-c2ccc3c(c2)OCO3)on1	-23.5%
CCOc1cccc2cc(C(=O)Nc3cc(C)on3)c(=O)oc12	-15.3% [at 0.42 µM, 100% = signal doubled over neutral wells]
O=C(NCCc1ccccc1)c1cc(-c2ccc3c(c2)OCO3)on1	-16.8% [at 0.015 µM, 100% = signal doubled over neutral wells]
CCc1cc2c(COC(=O)c3cccc(S(C)(=O)=O)c3)cc(=O)oc2cc1O	-21.8%
COCCNc1nc(NCCCN2CCCC2=O)c2sccc2n1	-21.2% [at 0.005 µM, 100% = signal doubled over neutral wells]
CN(C)c1ncnc2sc(-c3ccccc3)cc12	75.3%
CCOC(=O)c1cnc2c(cnn2C)c1Oc1ccc(OC)cc1	-8.37% [at 0.135 µM, 100% = signal doubled over neutral wells]
C=C(C)n1c(=O)n(Cc2ccccc2C)c2ccccc21	-20.9% [at 0.0016 µM, 100% = signal doubled over neutral wells]
COc1ccc(CC(=O)OCC(=O)N2CCc3ccccc32)cc1OC	-17.9% [at 0.135 µM, 100% = signal doubled over neutral wells]
COc1ccc(CN(C)C(=O)CCN=C2NS(=O)(=O)c3ccccc32)c(OC)c1	-22.4% [at 0.015 µM, 100% = signal doubled over neutral wells]
O=C1Nc2ccccc2N(C(=O)c2ccc3ccccc3c2)C1c1nc2ccccc2[nH]1 (stereo not drawn)	-24.4% [at 11 µM, 100% = signal doubled over neutral wells]
CC1=C(C(=O)N2CCOCC2)CC(CC(=O)NCCCN(C)C)C(=O)N1CCCN1CCCC1=O (stereo not drawn)	-20.9%
Cc1cc(Br)ccc1NC(=O)CN(C)C(=O)C1CSC2(C)CCC(=O)N12 (stereo not drawn)	-12.1% [at 0.015 µM, 100% = signal doubled over neutral wells]
COc1ccc(S(=O)(=O)N2CCc3ccccc32)cc1C(=O)Nc1cccnc1	-10.3% [at 3.8 µM, 100% = signal doubled over neutral wells]
O=S(=O)(c1ccc(Cl)nc1)N1CCc2ccccc21	-28.1%
COc1cc(C(=O)O)ccc1OCc1ccccc1	-15.4% [at 0.42 µM, 100% = signal doubled over neutral wells]
CCc1ccc(N(C2C=CS(=O)(=O)C2)S(=O)(=O)c2ccccc2)cc1 (stereo not drawn)	-8.85% [at 0.015 µM, 100% = signal doubled over neutral wells]
CCCc1nnc2c(N(C)S(=O)(=O)c3ccc(C)cc3)nc3ccccc3n12	-17% [at 0.005 µM, 100% = signal doubled over neutral wells]
